Experimental data published in PubChem BioAssay (EPA / NIEHS).
Active and inactive are the calls of the source. The calls were made as follows: active = hit-call score of the fitted dose curve at least 0.9, where 1 is the maximum; inactive = score below 0.9.

Each compound was assayed on JUN Transcription Factor, JUN (gene 3725) (assay: LTEA_HepaRG_JUN: Life Technologies and Expression Analysis (LTEA) Assay for JUN Transcription Factor using HepaRG (AID 2283513)). Details: mRNA level, 48 h; actives raise or lower the signal.
Outline: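 Cells plated 48 h, medium switched to serum-free induction medium, then dosed 48 h (100 uM top, half-log dilutions, 0.5% DMSO). RNA isolated; JUN measured by qRT-PCR against three housekeeping genes; gain or loss fitted relative to DMSO.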
With C=CC(=C)CCC=C(C)C the outcome was “inactive”.
C1=CCCC=CCCC=CCC1 was tested, and the outcome was “inactive”.
For CC(C)=CCCC(C)=CC=O, the outcome was “inactive”.
With Cn1cnc([N+](=O)[O-])c1Sc1ncnc2nc[nH]c12 the outcome was “inactive”.
For CC(C)CC(C)(O)C#CC(C)(O)CC(C)C (configuration not stated), the outcome was “inactive”.

What follows are compounds tested on Lipase C (LIPC), LIPC (gene 3990) (assay: LTEA_HepaRG_LIPC: Life Technologies and Expression Analysis (LTEA) Assay for Lipase C (LIPC) using HepaRG (AID 2283514)). Details: mRNA level, 48 h; actives raise or lower the signal.
Outline: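 Differentiated human HepaRG cells in serum-free induction medium were exposed in duplicate for 48 h to eight concentrations (top 100 uM, half-log steps, 0.5% DMSO). LIPC mRNA was quantified by TaqMan qRT-PCR, normalized to ACTB, GAPDH and POLR2A, with bidirectional fitting versus DMSO.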
In the case of CC1=CC(=O)CC(C)(C)C1, the outcome is reported as “inactive”.
With CC(C)CCO the outcome was “inactive”.
For O=C(O)CCN(C1(C(=O)NO)CCCC1)S(=O)(=O)c1ccc(Oc2ccc(F)cc2)cc1, the outcome was “inactive”.
With COC(=O)c1ccccc1O the outcome was “inactive”.
In the case of CC(=O)OCCC(C)C, the outcome is reported as “inactive”.
With Clc1nc(Cl)c(Cl)c(Cl)c1Cl the outcome was “inactive”.
For Cc1ccc(S(=O)(=O)O)cc1C, the outcome was “inactive”.
For CCOCCOCCOCCO, the outcome was “inactive”.
With COC(=O)c1c(Cl)c(Cl)c(C(=O)OC)c(Cl)c1Cl the outcome was “inactive”.
For CC1(C)C(=O)N(Br)C(=O)N1Br, the outcome was “inactive”.
With COC(=O)CC(=O)OC the outcome was “inactive”.
In the case of CC[C@H]1CC[C@H](NCc2cc3c(cc2OC)[C@H]2C[C@H]2C(=O)N3C)[C@H](c2ccccc2)N1, the outcome is reported as “inactive”.
CC(O)CN(CCN(CC(C)O)CC(C)O)CC(C)O (configuration not stated) was tested, and the outcome was “inactive”.
O=C1CCC(N2C(=O)c3ccccc3C2=O)C(=O)N1 (configuration not stated) was tested, and the outcome was “inactive”.
In the case of O=P(OC(CCl)CCl)(OC(CCl)CCl)OC(CCl)CCl, the AC50 is reported as 65.3 µM (active).
COc1cccc(-c2ccc(/C=C\CN3CCCCCC3)cc2Cl)c1 was tested, and the AC50 was 70.6 µM (active).
O=C1CCCCCN1 was tested, and the outcome was “inactive”.
In the case of CCOCCO, the outcome is reported as “inactive”.
In the case of CCN(C(=O)c1cc(C)cc(OC[C@H](C)Nc2ccncc2)c1)C(C)C, the AC50 is reported as 33.8 µM (active).
With CCCCC(CC)COC(=O)c1ccc(C(=O)OCC(CC)CCCC)cc1 (configuration not stated) the outcome was “inactive”.
CNS(=O)(=O)c1cc(C(=O)N2CCC(CCN3C4CCC3CC(n3c(C)nc5ccccc53)C4)(c3cccc(F)c3)CC2)c(Cl)cc1F (configuration not stated) was tested, and the AC50 was 30.1 µM (active).
CCCCCCc1ccc(O)cc1O was tested, and the outcome was “inactive”.
In the case of COCCOCCOCCOC, the outcome is reported as “inactive”.
For CC[C@H](C)C(=O)O[C@H]1C[C@@H](C)C=C2C=C[C@H](C)[C@H](CC[C@@H]3C[C@@H](O)CC(=O)O3)[C@H]21, the outcome was “inactive”.
With C=CC(=C)CCC=C(C)C the outcome was “inactive”.
C1=CCCC=CCCC=CCC1 was tested, and the outcome was “inactive”.
In the case of CC(C)=CCCC(C)=CC=O, the outcome is reported as “inactive”.
In the case of Cn1cnc([N+](=O)[O-])c1Sc1ncnc2nc[nH]c12, the AC50 is reported as 17.7 µM (active).
With CC(C)CC(C)(O)C#CC(C)(O)CC(C)C (configuration not stated) the outcome was “inactive”.

The compounds below were run on Lipoprotein lipase (LPL), LPL (gene 4023) (assay: LTEA_HepaRG_LPL: Life Technologies and Expression Analysis (LTEA) Assay for Lipoprotein lipase (LPL) using HepaRG (AID 2283515)). Details: mRNA level, 48 h; actives raise or lower the signal.
Outline: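 Differentiated human HepaRG cells in serum-free induction medium were exposed in duplicate for 48 h to eight half-log concentrations (top 100 uM) in 0.5% DMSO. LPL mRNA was quantified by TaqMan qRT-PCR, normalized to ACTB, GAPDH and POLR2A.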
With CC1=CC(=O)CC(C)(C)C1 the outcome was “inactive”.
CC(C)CCO was tested, and the outcome was “inactive”.
In the case of O=C(O)CCN(C1(C(=O)NO)CCCC1)S(=O)(=O)c1ccc(Oc2ccc(F)cc2)cc1, the outcome is reported as “inactive”.
With COC(=O)c1ccccc1O the outcome was “inactive”.
CC(=O)OCCC(C)C was tested, and the outcome was “inactive”.
Clc1nc(Cl)c(Cl)c(Cl)c1Cl was tested, and the outcome was “inactive”.
In the case of Cc1ccc(S(=O)(=O)O)cc1C, the outcome is reported as “inactive”.
CCOCCOCCOCCO was tested, and the outcome was “inactive”.
COC(=O)c1c(Cl)c(Cl)c(C(=O)OC)c(Cl)c1Cl was tested, and the outcome was “inactive”.
For CC1(C)C(=O)N(Br)C(=O)N1Br, the outcome was “inactive”.
For COC(=O)CC(=O)OC, the outcome was “inactive”.
For CC[C@H]1CC[C@H](NCc2cc3c(cc2OC)[C@H]2C[C@H]2C(=O)N3C)[C@H](c2ccccc2)N1, the AC50 was 50 µM (active).
CC(O)CN(CCN(CC(C)O)CC(C)O)CC(C)O (configuration not stated) was tested, and the outcome was “inactive”.
O=C1CCC(N2C(=O)c3ccccc3C2=O)C(=O)N1 (configuration not stated) was tested, and the outcome was “inactive”.
O=P(OC(CCl)CCl)(OC(CCl)CCl)OC(CCl)CCl was tested, and the AC50 was 91.3 µM (active).
COc1cccc(-c2ccc(/C=C\CN3CCCCCC3)cc2Cl)c1 was tested, and the AC50 was 79 µM (active).
With O=C1CCCCCN1 the outcome was “inactive”.
CCOCCO was tested, and the outcome was “inactive”.
With CCN(C(=O)c1cc(C)cc(OC[C@H](C)Nc2ccncc2)c1)C(C)C the AC50 was 33.8 µM (active).
With CCCCC(CC)COC(=O)c1ccc(C(=O)OCC(CC)CCCC)cc1 (configuration not stated) the outcome was “inactive”.
For CNS(=O)(=O)c1cc(C(=O)N2CCC(CCN3C4CCC3CC(n3c(C)nc5ccccc53)C4)(c3cccc(F)c3)CC2)c(Cl)cc1F (configuration not stated), the AC50 was 18.2 µM (active).
For CCCCCCc1ccc(O)cc1O, the outcome was “inactive”.
In the case of COCCOCCOCCOC, the outcome is reported as “inactive”.
CC[C@H](C)C(=O)O[C@H]1C[C@@H](C)C=C2C=C[C@H](C)[C@H](CC[C@@H]3C[C@@H](O)CC(=O)O3)[C@H]21 was tested, and the outcome was “inactive”.
C=CC(=C)CCC=C(C)C was tested, and the outcome was “inactive”.
For C1=CCCC=CCCC=CCC1, the outcome was “inactive”.
In the case of CC(C)=CCCC(C)=CC=O, the outcome is reported as “inactive”.
In the case of Cn1cnc([N+](=O)[O-])c1Sc1ncnc2nc[nH]c12, the outcome is reported as “inactive”.
With CC(C)CC(C)(O)C#CC(C)(O)CC(C)C (configuration not stated) the outcome was “inactive”.

What follows are compounds tested on MicroRNA 122 (MIR122), gene 406906 (assay: LTEA_HepaRG_MIR122: Life Technologies and Expression Analysis (LTEA) Assay for MicroRNA 122 (MIR122) using HepaRG (AID 2283516; also: the transcript read is the microRNA miR-122)). Details: mRNA level, 48 h; actives raise or lower the signal.
Outline: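 HepaRG plated 48 h, switched to serum-free induction medium, then treated in duplicate for 48 h (100 uM top, half-log steps, 0.5% DMSO vehicle). RNA isolated, qRT-PCR performed, concentration-response fitted both directions relative to DMSO.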
For CC1=CC(=O)CC(C)(C)C1, the outcome was “inactive”.
With CC(C)CCO the outcome was “inactive”.
In the case of O=C(O)CCN(C1(C(=O)NO)CCCC1)S(=O)(=O)c1ccc(Oc2ccc(F)cc2)cc1, the outcome is reported as “inactive”.
With COC(=O)c1ccccc1O the outcome was “inactive”.
In the case of CC(=O)OCCC(C)C, the outcome is reported as “inactive”.
In the case of Clc1nc(Cl)c(Cl)c(Cl)c1Cl, the outcome is reported as “inactive”.
In the case of Cc1ccc(S(=O)(=O)O)cc1C, the outcome is reported as “inactive”.
In the case of CCOCCOCCOCCO, the outcome is reported as “inactive”.
COC(=O)c1c(Cl)c(Cl)c(C(=O)OC)c(Cl)c1Cl was tested, and the outcome was “inactive”.
For CC1(C)C(=O)N(Br)C(=O)N1Br, the outcome was “inactive”.
COC(=O)CC(=O)OC was tested, and the outcome was “inactive”.
In the case of CC[C@H]1CC[C@H](NCc2cc3c(cc2OC)[C@H]2C[C@H]2C(=O)N3C)[C@H](c2ccccc2)N1, the outcome is reported as “inactive”.
CC(O)CN(CCN(CC(C)O)CC(C)O)CC(C)O (configuration not stated) was tested, and the outcome was “inactive”.
O=C1CCC(N2C(=O)c3ccccc3C2=O)C(=O)N1 (configuration not stated) was tested, and the outcome was “inactive”.
O=P(OC(CCl)CCl)(OC(CCl)CCl)OC(CCl)CCl was tested, and the AC50 was 59.6 µM (active).
In the case of COc1cccc(-c2ccc(/C=C\CN3CCCCCC3)cc2Cl)c1, the outcome is reported as “inactive”.
For O=C1CCCCCN1, the outcome was “inactive”.
CCOCCO was tested, and the outcome was “inactive”.
In the case of CCN(C(=O)c1cc(C)cc(OC[C@H](C)Nc2ccncc2)c1)C(C)C, the AC50 is reported as 33.8 µM (active).
In the case of CCCCC(CC)COC(=O)c1ccc(C(=O)OCC(CC)CCCC)cc1 (configuration not stated), the outcome is reported as “inactive”.
In the case of CNS(=O)(=O)c1cc(C(=O)N2CCC(CCN3C4CCC3CC(n3c(C)nc5ccccc53)C4)(c3cccc(F)c3)CC2)c(Cl)cc1F (configuration not stated), the AC50 is reported as 18.8 µM (active).
With CCCCCCc1ccc(O)cc1O the outcome was “inactive”.
With COCCOCCOCCOC the outcome was “inactive”.
For CC[C@H](C)C(=O)O[C@H]1C[C@@H](C)C=C2C=C[C@H](C)[C@H](CC[C@@H]3C[C@@H](O)CC(=O)O3)[C@H]21, the outcome was “inactive”.
C=CC(=C)CCC=C(C)C was tested, and the outcome was “inactive”.
For C1=CCCC=CCCC=CCC1, the outcome was “inactive”.
CC(C)=CCCC(C)=CC=O was tested, and the outcome was “inactive”.
With Cn1cnc([N+](=O)[O-])c1Sc1ncnc2nc[nH]c12 the AC50 was 4.54 µM (active).
In the case of CC(C)CC(C)(O)C#CC(C)(O)CC(C)C (configuration not stated), the outcome is reported as “inactive”.
